PNC assembly inh: inhibitors of perinucleolar compartment assembly | 140,000 compounds, 3.1% hits | PC3M PTB-GFP, PNC prevalence imaging, 16 h; active compounds read low | activity change (PNC), negative = inhibition, % at 10 µM;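 active = readout at or below -70, meaning at least 70% loss of cells showing the perinucleolar compartment, a nuclear body marking cancer cells; inconclusive = readout between -30 and a set limit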;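 note: plate controls were DMSO wells for no effect and camptothecin positive control wells for full effect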
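Read-out is percentage of cells bearing a perinucleolar compartment, from automated 20x imaging of fixed, Hoechst-stained PC3M PTB-GFP cells. Cells were seeded 4 h, then exposed 16 h to compound (23 nl of library stock) in duplicate plates.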
LMNA splice mod: LMNA splicing modulation; HeLa LMNA splicing GFP/RFP minigene ratio, 48 h; Potency, µM (highest dose often 46.1 µM), without a hit: top-dose ratio change, negative = inhibition, most hits filed as inhibitors; 200,000 compounds, 0.01% hits; AID 1487; active = well fitted inhibition curve with a large enough effect in the signal ratio, with a control signal flat, not every such curve was filed as active; inconclusive = small, poorly fitted or top-dose-only effect, or effect the other way, or a change in a side signal; the % refers to the signal ratio; note: potency is the fitted concentration of half-maximal effect
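S3 HeLa cells stably expressing lamin A-EGFP splicing minigene plus DsRed2, 600 cells/well, 48 h compound exposure at 37C. Laser-scanning cytometry; analysed as GFP (500-530 nm)/RFP (575-640 nm) total intensity ratio; 0.5% DMSO vehicle.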
IMPase cell inh: IMPase inhibition in cells; inhibition (IP1 accumulation), % at 46.1 µM; P97697; CHO-M1 cells, IP1 accumulation, HTRF TR-FRET ratio; 120,000 tested, under 10 active; active = well fitted curve in the direction sought with a large enough effect in the signal ratio, not every such curve was filed as active; inconclusive = small, poorly fitted or top-dose-only effect, or a change in a side signal; inactive = no such curve, though single readings can be large or run the other way; the % refers to the signal ratio;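 note: cells stimulated with carbachol in lithium chloride buffer; plate controls were DMSO basal wells for no effect and reference inhibitor wells for full effect; higher means more IMPase inhibition seen as more IP1 and lower FRET ratio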
Target sequence (P97697 whole entry, looked up): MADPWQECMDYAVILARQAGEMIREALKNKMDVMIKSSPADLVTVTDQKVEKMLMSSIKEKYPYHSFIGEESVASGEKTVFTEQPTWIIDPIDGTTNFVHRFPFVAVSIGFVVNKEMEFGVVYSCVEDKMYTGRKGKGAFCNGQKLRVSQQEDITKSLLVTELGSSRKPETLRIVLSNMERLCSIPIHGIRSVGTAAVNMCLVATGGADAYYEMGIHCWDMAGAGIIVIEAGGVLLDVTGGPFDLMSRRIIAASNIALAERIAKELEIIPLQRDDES
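Elevated IP1 in lysates lowers TR-FRET signal (665/620 ratio and 620 channel reported). Cells were CHO-M1, given carbachol (50 uM as added) plus 50mM LiCl, pH 7.4, 30 min, 37C; compounds titrated up to 46 uM; AC50 by Hill equation.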
An asterisk follows results filed as active; ? = inconclusive; . = no result given; [ ] = another dose, or the depositor's remark. The entries come from a sample that favours hits as a whole. Unless noted, % is set by controls: 0 for no effect and ±100 for the full control effect.

SMILES	PNC assembly inh	LMNA splice mod	IMPase cell inh
CCOc1ccccc1NC(=O)CN(c1ccc(OC)cc1)S(=O)(=O)c1c(C)noc1C	-97*	?	13
O=C(c1ccc([N+](=O)[O-])cc1)N1c2ncnn2C2(CCCCC2)[C@@H]2CCCC[C@@H]21	.	2%[46 µM]	.
O=[N+]([O-])c1ccc2ccn(C3OCC(O)C(O)C3O)c2c1 (stereo not given)	.	-13%[46 µM]	.
COc1ccc(C(=O)O)c(O)c1OC	.	6%	.
Cc1cc(N)c2ccccc2[n+]1CCCCCCCCCC[n+]1c(C)cc(N)c2ccccc21	.	?	19
O=C(Nc1ccc(NC(=O)C2CC2)cn1)c1ccccc1Cl	-112*	?	0
CCCCCCN1C2=NCCN2c2ccccc21	-107*	-16%	-7
CC1=C(C(=O)OC2CCCCCC2)C(c2cccc(Cl)c2)CC(=O)N1 (stereo not given)	.	.	12
Fc1cc(Br)ccc1NC(=S)NCCc1ccccc1	41	-4%	-1
N=C(N)SCc1ccccn1	-91*	?	.
CCOC(=O)c1ccccc1NC(=O)c1c(-c2ccccc2)noc1C	.	2%[46 µM]	.
Cc1c(NC(=O)CSCc2c(F)cccc2Cl)c(=O)n(-c2ccccc2)n1C	.	7%[46 µM]	.
O=C1C2C3C=CC(C3)C2C(=O)N1c1cccc(N2C(=O)C3C4C=CC(C4)C3C2=O)n1 (stereo not given)	-99*	-4%	0
COc1ccc(Br)cc1/C(C)=N/NC1=NCCN1	-17	?	11
CCOc1ccc(C(=O)NCc2nc3cccnc3n2Cc2cccc(OC)c2)cc1	.	-28%[46 µM]	.
C/C(Cn1nnc([N+](=O)[O-])n1)=N\NC(=O)c1ccc(C)cc1	-109*	?	.
O=C(NC1=NCCS1)C12CC3CC(C1)CC(C(=O)NC1=NCCS1)(C3)C2	25	3%	-1
CCC(=O)N1CCc2cc(Br)cc(S(=O)(=O)NCc3ccco3)c21	?	-8%	8
Cc1cc(C)nc(NS(=O)(=O)c2ccc(NC(=O)c3ccc(S(=O)(=O)N4CC(C)OC(C)C4)cc3)cc2)n1 (stereo not given)	-9	1%	4
CCOCCCNCc1cn(-c2ccc(F)cc2F)nc1-c1ccccc1C	.	-18%[46 µM]	.
CN(c1ccc(C(=O)NCc2cccnc2)cc1)S(C)(=O)=O	-100*	?	3
CC(C)(C)NCc1cc2ccccc2[nH]c1=O	-11	0%	-7
C/C(=N\NC(=O)CC1(C)OCCO1)c1cccs1	-88*	-1%	.
O=C(Nc1ccccc1)c1ccc(NCc2ccco2)c(S(=O)(=O)N2CCOCC2)c1	-88*	3%	12[1.84 µM]
CCOC(=O)Nc1ccc2c(CN3C(=O)NC(CC)(CC)C3=O)cc(=O)oc2c1	2	18%	-2
SMILES	PNC assembly inh	LMNA splice mod	IMPase cell inh
CC(=O)Nc1ccc(OCC(O)CN2CCN(c3ccc(Cl)cc3)CC2)cc1 (stereo not given)	-100*	?	14
COc1ccc(C2N(c3cc(Cl)ccc3OC)C(=O)C3CCCN32)c(OC)c1 (stereo not given)	3	13%	-2
CS(=O)(=O)N(CC(=O)N1CCN(c2ccccc2F)CC1)C1CCCCC1	-88*	1%	5
CC1(C)Cc2c(c(N3CCOCC3)nc3sc4c(NCc5ccco5)nnnc4c23)CS1	-81*	-5%	4
O=C(Nc1cccc2nsnc12)c1cccnc1	28	-10%	.
COc1ccc(NC(=O)C(=O)NCCN2CCN(C(=O)c3cccs3)CC2)cc1	14	-4%	-4
CCC(=O)N1CC(C)C(=O)Nc2ccccc21 (stereo not given)	8	11%	3
CCOC(=O)Nc1nnc(-c2ccccc2OC)s1	-119*	-10%	1
CCCc1cc(C(=O)Nc2cccnc2)no1	-106*	2%	5
O=C(CSc1nnc(CNC(=O)c2c(F)cccc2Cl)o1)Nc1cccc(F)c1	.	.	4
O=C(O)c1cccc(Oc2ccccc2[N+](=O)[O-])c1	-116*	-1%	.
Cc1cc([N+](=O)[O-])nn1CCCC(=O)N1CCN(c2ccc(F)cc2)CC1	-119*	-11%	4
CN(Cc1ccon1)C(=O)CC1C(=O)NCCN1CC1CCCCC1 (stereo not given)	.	11%[46 µM]	.
CC(=O)CSc1nnc(NC(=O)CCc2ccccc2)s1	14	5%	-9
Cc1cc(Cl)ccc1OC(C)C(=O)Nc1ccccc1N1CCOCC1 (stereo not given)	-104*	?	7
COc1ccc(CCNc2ncnc3c2nnn3C)cc1	.	0%[46 µM]	.
COc1ccc(C(=O)c2ccc(N(C)C)cc2)c(OC)c1	?	?	8
CCN(c1ccc(C)cc1C)S(=O)(=O)c1nnc(NC(=O)CC(C)C)s1	.	-6%[46 µM]	.
Cc1ccc(NC(=O)N2CCC(CN3CCCCCC3)CC2)c(Cl)c1	.	2%[46 µM]	.
CCCCSc1nc2c(cnn2-c2ccc(C)c(C)c2)c(=O)[nH]1	21	2%	-11
O=C(NC(=Nc1nc2ccccc2o1)NC(=O)c1ccccc1)c1ccccc1	?	-7%	.
CCOC(=O)Cn1c(=O)oc2cc(S(=O)(=O)Nc3cc(OCC)ccc3OCC)ccc21	-3	1%	-2
CCc1ccc(-n2nc(C)c3c(C(=O)Nc4cc(C)ccc4C)cc(C)nc32)cc1	.	5%[46 µM]	.
CC(=O)/C(C#N)=C1\NC(=O)C(Cc2ccccc2Cl)S1 (stereo not given)	-5	4%	-9
O=C(Nc1ccc(-c2nc3cc(NC(=O)c4ccc(Cl)cc4)ccc3o2)cc1)c1ccc(Cl)cc1	.	1%[46 µM]	.
SMILES	PNC assembly inh	LMNA splice mod	IMPase cell inh
COc1ccc(-c2cc(C(=O)Nc3cc(C)nn3-c3ccccc3)no2)cc1	19	-6%	4
COCCn1ccc2c(OCC(=O)Nc3cccc(OC)c3)cccc2c1=O	.	11%[46 µM]	.
Cc1cccc(N=Nc2c(C)nn(-c3ccccc3)c2N)c1C	-134*	?	.
COc1cccc(C2CC(C(F)(F)F)n3ncc(C(=O)NCC4CCCO4)c3N2)c1 (stereo not given)	7	0%	0
CCOc1cc(OCC)cc(C(=O)Nc2cccnc2)c1	-91*	5%	-13
Cc1c(CCNC(=O)c2ccc(Br)o2)sc2nc(-c3ccc(F)cc3)nn12	.	2%[46 µM]	.
Cc1cc(NC(=O)CCNS(=O)(=O)c2ccc3c(c2)CCCC(=O)N3)ccc1Br	.	3%[46 µM]	.
COC(=O)CN(c1ccccc1C)S(C)(=O)=O	-11	10%	2
CCc1ccc(CNC(=O)CCCN2C(=O)CCn3nc(-c4cccn4C)cc32)cc1	.	5%[46 µM]	.
Cc1ccc(NC(=O)CSc2nnc(-c3cccnc3)n2-c2ccc(C)cc2)cc1	4	-1%	-8
CCCC(=O)Nc1ccc(NC(=O)c2cccs2)cn1	-21	17%	0
CCCn1c(-c2ccc(F)cc2)n[nH]c1=S	-121*	0%	-8
CC(=O)Nc1nc(C(=O)O)cs1	.	-16%[9.22 µM]	.
